Measurements as given in PubChem BioAssay AID1159580 (chemical genetic matrix, 2015).
The campaign covered roughly 5,500 compounds. About 2,000 (36%) were called active. Not shown: some 18% with an inconclusive outcome. Rule as the data show it: active = normalized growth mostly below about 0.91 (no sharp cut-off); inconclusive = no clear call, values can overlap the other calls; inactive = mostly above about 0.92. The list shows a part of the results.

Experiment: chemical genetic growth profiling, strain panel (AID 1159580);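 also: tested at 20 µM; growth read once vehicle control cultures reached saturation at 30 °C; 1 = growth at the plate median or of vehicle wells; lower values mean less growth of the strain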
Settings: growth OD
[1] = S. cerevisiae deletion strains, locus YAL013W, strain DEP1, active compounds read low
[2] = S. cerevisiae deletion strains, locus YBR229C, strain ROT2, active compounds read low
[3] = S. cerevisiae deletion strains, locus YDL101C, strain DUN1, active compounds read low
[4] = S. cerevisiae deletion strains, locus YDR150W, strain NUM1, active compounds read low
[5] = S. cerevisiae deletion strains, locus YEL061C, strain CIN8, active compounds read low
[6] = S. cerevisiae deletion strains, locus YGR078C, strain PAC10, active compounds read low
[7] = S. cerevisiae deletion strains, locus YHR030C, strain SLT2, active compounds read low
[8] = S. cerevisiae deletion strains, locus YHR087W, strain rtc3, active compounds read low
[9] = S. cerevisiae deletion strains, locus YJR043C, strain POL32, active compounds read low
[10] = S. cerevisiae deletion strains, locus YJR075W, strain HOC1, active compounds read low
[11] = S. cerevisiae deletion strains, locus YLR039C, strain RIC1, active compounds read low
[12] = S. cerevisiae deletion strains, locus YLR058C, strain SHM2 (second series), active compounds read low
[13] = S. cerevisiae deletion strains, locus YLR085C, strain ARP6, active compounds read low
[14] = S. cerevisiae deletion strains, locus YLR262C, strain YPT6, active compounds read low
[15] = S. cerevisiae deletion strains, locus YML094W, strain GIM5, active compounds read low
[16] = S. cerevisiae deletion strains, locus YMR219W, strain ESC1, active compounds read low
[17] = S. cerevisiae deletion strains, locus YMR263W, strain SAP30, active compounds read low
[18] = S. cerevisiae deletion strains, locus YNL153C, strain GIM3, active compounds read low
[19] = S. cerevisiae deletion strains, locus YNL298W, strain CLA4 (second series), active compounds read low
[20] = S. cerevisiae deletion strains, locus YNL322C, strain KRE1, active compounds read low
[21] = S. cerevisiae deletion strains, locus YNR030W, strain Alg12, active compounds read low
[22] = S. cerevisiae deletion strains, locus YPL055C, strain LGE1, active compounds read low
[23] = S. cerevisiae deletion strains, locus YPL241C, strain CIN2, active compounds read low
[24] = S. cerevisiae deletion strains, locus YPR135W, strain CTF4, active compounds read low

Measured: normalized growth

NC(=S)c1ccc(Oc2ccc(Cl)cc2)nc1
active: [1] 0.064 | [2] 0.0587 | [3] 0.0679 | [4] 0.0611 | [5] 0.0551 | [6] 0.0731 | [7] 0.0713 | [8] 0.0597 | S. cerevisiae deletion strains, locus YJL187C, strain SWE1, active compounds read low 0.0568 | [9] 0.0583 | [10] 0.0782 | [11] 0.0764 | [12] 0.0563 | [13] 0.0896 | [14] 0.0758 | [15] 0.0624 | [16] 0.0569 | [17] 0.0585 | S. cerevisiae deletion strains, locus YMR307W, strain GAS1, active compounds read low 0.112 | [18] 0.0622 | [19] 0.0667 | [20] 0.0647 | [21] 0.0581 | [22] 0.0942 | [23] 0.0912 | [24] 0.194 | S. cerevisiae strains, strain wild type, active compounds read low 0.0499

N#Cc1ccc(Oc2ccc(Cl)cc2)nc1
inactive: [1] 1.04 | [2] 0.975 | [3] 0.944 | S. cerevisiae deletion strains, locus YDL134C, strain PPH21, active compounds read low 0.985 | [4] 1.01 | [5] 0.977 | [6] 1 | S. cerevisiae deletion strains, locus YGR229C, strain SMI1, active compounds read low 0.987 | [7] 0.86 | [8] 0.992 | [9] 0.984 | [10] 0.968 | [11] 1.09 | [12] 0.966 | [13] 1.05 | [14] 1.05 | [15] 1.03 | [16] 0.971 | [17] 1.02 | [18] 0.986 | [19] 0.977 | [20] 0.98 | [21] 1.02 | S. cerevisiae deletion strains, locus YOL006C, strain TOP1, active compounds read low 0.903 | [22] 1.14 | [23] 0.886 | [24] 1.2
